Compound activity: PubChem BioAssay, National Center for Advancing Translational Sciences (NCATS)
Only some compounds are listed: those with a hit (about 2.9% of all), similar ones and a draw of the others.
SNCA expr inhib – SNCA gene expression inhibition; HEK-293 SNCA-luciferase knock-in, luminescence, 24 h; Potency, µM (highest dose often 57.2 µM), for the others: top-dose activity change, negative = inhibition, usual class: inhibitors; 140,000 tested, 0.17% active;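 also: potency is read from the fitted curve at half-maximal effect; plate controls were DMSO cells for no effect and cell-free wells for full effect; nearly all actives have a fitted effect of over 45% in size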
SNCA viab count – cell viability loss counter-screen | 150,000 tested, 0.12% active | AID 1671193 | HEK-293-SNCA-luc viability, GF-AFC fluorescence, 24 h | Potency, µM (top dose mostly 57.1 µM), without a hit: top-dose activity change, negative = cytotoxicity, actives largely listed as cytotoxic;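 also: potency is read from the fitted curve at half-maximal effect; 0% = DMSO-treated cells and -100% = medium-only wells without cells; nearly all actives have a fitted effect of over 30% in size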
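Cytotoxicity counterscreen: after 24 h compound treatment of genome-edited SNCA-luciferase HEK-293 cells, live-cell protease substrate GF-AFC read by fluorescence after 30 min; activity scaled between DMSO (0%) and medium-only (-100%), curves Hill-fitted.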
IP6K1 inh – IP6K1 kinase inhibition. 140,000 tested, 0.81% active. activity change, % (series mostly up to about 58 µM). IP6K1 kinase, ADP-Glo luminescence, 2 h; active compounds read low. Q92551; in the data active = activity change below about -25%; also: % is scaled to controls: 0 for no effect and ±100 for the full control effect
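ADP-Glo luminescence measures ADP made by human IP6K1 during a 2 h RT reaction with ATP/IP6 (mix at 1.3 mM/130 uM); top library doses 57.5 and 19.1 uM final.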
KDM5B inhibitor – KDM5B demethylase inhibition; Potency, µM (doses to about 57.7 µM), actives largely listed as inhibitors; AID 1347165; 220,000 tested, 2.6% active; KDM5B demethylase, FDH-coupled NADH fluorescence (FDH is formaldehyde dehydrogenase); also: potency is read from the fitted curve at half-maximal effect; 0% is about no effect; nearly all actives have a fitted effect of over 70% in size
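Compound dilutions met 200 nM (final) KDM5BΔAP for 10 min at room temperature before substrate addition. The substrate mix held 12.5 µM H3K4me3 with cofactors 25 µM α-ketoglutarate and 50 µM Fe²⁺. NADH signal gain over 30 min defined activity.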
* = called active by the depositor; i = inactive; ? = inconclusive; / = not tested or not shown; [ ] = another dose, or the depositor's remark. Unless noted, calls follow the shape of the dose curve; as a rule, active = well fitted curve in the direction sought with a large enough effect; inconclusive = small, poorly fitted or top-dose-only effect, or another doubt; inactive = no such curve, though single readings can be large; an effect the other way counts as inactive or inconclusive.

SMILES	SNCA expr inhib	SNCA viab count	IP6K1 inh	KDM5B inhibitor
O=C(CCc1ccnc(N2CCCC2)c1)NCc1ccccc1Cl	20.8%	2.5%	15.6	?
O=C(NC1CCN(c2nc3ncccc3o2)CC1)c1ccccc1Cl	24.5%	-3.7%	-10.7	?
Clc1ccccc1C1(c2ccnc(C3CC3)n2)CCNCC1	-6.3%	?	5.0	i
CC(=O)N1C[C@@H]2CCCN3CCC[C@@H]([C@H]23)[C@H]1CCCC(=O)N1CCN(c2ccccc2)CC1	-8.0%	-13.0%	2.3	i
COC(=O)CNC(=O)c1nc(-c2ccc(Cl)cc2Cl)c2cnccn12	-17.9%	1.7%	-14.4	79.4µM*
Cc1noc(C)c1-c1cc2cc(CO)oc2c(NCC2CCOCC2)n1	41.0%[87.6 µM]	10.2%[87.6 µM]	6.6	31.6µM*
C(#Cc1nc2ncccc2nc1OCCN1CCCC1)c1ccccc1	/	15µM*	-8.7	/
CCCCCN1CCc2ccccc2OCC(=O)N(C)[C@@H](Cc2ccc(OCCO)cc2)C1=O	/	/	7.4	/
CCn1cc(-c2cc(C(=O)N3CCCCCC3)c3cccc(C)c3n2)cn1	2.7%	?	0.7	31.6µM*
CC(C)CN(C)C(=O)c1cc(-c2cnn(C(C)C)c2)nc2ccc(F)cc12	6.7%	-13.4%	6.8	?
Cc1ccc(-n2c(C3CCN(C(=O)COc4ccc(Cl)cc4)CC3)n[nH]c2=O)cc1	-23.4%	-2.8%	-20.0	i
COc1ccc(C(=O)NC2CCCN(c3ccc4nnc(C)n4n3)C2)cc1 (centres undefined)	/	/	-1.7	/
CC(C)(Oc1nn(Cc2cccc(Cl)c2)c2ccccc12)C(=O)NC1CCOCC1	?	-13.9%[87.6 µM]	-7.5	?
CN(Cc1ccc(N2CCCCC2)cc1)C(=O)c1ccc2c(c1)C(O)CCCCCN2C (centres undefined)	7.8%	-2.7%	1.5	?
COc1ccccc1-c1nc(C(=O)NCCc2ccc(Cl)cc2)n2ccncc12	-12.5%	7.9%	-10.5	79.4µM*
c1coc(-c2nc3nccc(-c4ccc5c(c4)OCCCO5)n3n2)c1	?	-3.2%	-9.8	28.2µM*
Cn1ncc2c(C(=O)NCc3cccnc3)cc(-c3ccc(Cl)cc3Cl)nc21	-6.9%	-17.0%	-12.0	79.4µM*
Cc1noc(C)c1-c1cc2c(cc(C)n2C)c(-c2ccc(CO)cc2)n1	22.6%[87.6 µM]	-0.5%[87.6 µM]	-1.9	i
COc1ccc(-c2cc(C(=O)NCc3cccnc3)c3c(c2)N(C)CCO3)cc1OC	2.1%[87.6 µM]	-6.6%[87.6 µM]	-5.8	?
COc1ccc(CCc2nc3nccc(-c4ccc(OC)cc4F)n3n2)cc1	-24.1%	-6.1%	1.1	22.4µM*
CCN(CC)Cc1cc(-c2nc(C3CCOC3)no2)c(-c2ccccc2)o1 (centres undefined)	-18.2%	-9.0%	0.6	25.1µM*
C#CCNC(=O)c1ccc2nccn2c1	8.1%[87.6 µM]	-0.1%[87.6 µM]	-8.6	141µM*
Cc1cc(C)n2nc(C(=O)N3CCN4C(=O)CN(C)C(=O)C4C3)cc2n1 (centres undefined)	-2.0%	10.1%	-17.5	28.2µM*
COc1ccc(-c2nc(C)nc3c2CCC3)c2ccc(C)nc12	53.7%	-14.5%	12.6	28.2µM*
COc1ccccc1-c1ccc(CN2CCC(NC(=O)c3ccc(Cl)cc3)C2)cc1 (centres undefined)	/	/	2.4	/
SMILES	SNCA expr inhib	SNCA viab count	IP6K1 inh	KDM5B inhibitor
COc1ccc(S(=O)(=O)NCc2nc3nc(C)cc(C)n3n2)cc1	2.5%	-9.6%	6.2	i
COc1ccc(-c2nc(C(=O)N3CCCC3)n3ccccc23)cc1	23.1%[87.6 µM]	10.5%[87.6 µM]	7.7	?
Nc1ccc2nc(-c3ccc(O)cc3)sc2c1	1.26µM*	-2.0%	-16.7	i
COCCNC(=O)c1nc(-c2ccccc2OC)c2ccccn12	1.5%[87.6 µM]	6.0%[87.6 µM]	10.5	i
CNCCN1C(=O)CC[C@H]2CN(C(=O)COc3cccnc3)CC[C@H]21	4.5%	-3.4%	-0.6	i
CC(=O)N1C[C@@H]2CCCN3CCC[C@@H]([C@H]23)[C@H]1CCCC(=O)N1CCN(C)CC1	-7.1%	-16.3%	-11.3	25.1µM*
O=C(NCc1ccccc1Cl)C1CCN(Cc2ccccc2-c2ccccc2F)CC1	/	/	8.4	/
